Holding throughout (details): mRNA level, 48 h; actives raise or lower the signal
Read-out in assay [1]: Insulin Like Growth Factor 1 (IGF1), IGF1 (gene 3479)
Briefly: LTEA_HepaRG_IGF1: Life Technologies and Expression Analysis (LTEA) Assay for Insulin Like Growth Factor 1 (IGF1) using HepaRG (AID 2283506). In outline:
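Differentiated human HepaRG cells were dosed for 48 h in serum-free induction medium with 0.5% DMSO, eight half-log concentrations up to 100 uM, in duplicate. IGF1 mRNA was quantified by qRT-PCR normalized to ACTB, GAPDH, POLR2A; bidirectional fitting versus DMSO.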

Read-out in assay [2]: Intercellular Adhesion Molecule 1 (ICAM1), ICAM1 (gene 3383)
The assay is described as follows: LTEA_HepaRG_ICAM1: Life Technologies and Expression Analysis (LTEA) Assay for Intercellular Adhesion Molecule 1 (ICAM1) using HepaRG (AID 2283507). In outline: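 Differentiated HepaRG cells in serum-free induction medium were exposed in duplicate for 48 h to eight half-log concentrations up to 100 uM in 0.5% DMSO. Transcript levels were measured by qRT-PCR normalized to ACTB, GAPDH and POLR2A; bidirectional fits relative to DMSO.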

Read-out in assay [3]: Insulin-like growth factor-binding protein 1 (IGFBP1), IGFBP1 (gene 3484)
Briefly: LTEA_HepaRG_IGFBP1: Life Technologies and Expression Analysis (LTEA) Assay for Insulin-like growth factor-binding protein 1 (IGFBP1) using HepaRG (AID 2283508). The gist of the method:
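Differentiated human HepaRG cells in serum-free induction medium were exposed in duplicate for 48 h to eight concentrations, top 100 uM with half-log dilutions, in 0.5% DMSO. Transcript levels came from qRT-PCR normalised to ACTB, GAPDH and POLR2A, fitted bidirectionally against DMSO.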

Read-out in assay [4]: Interleukin 6 (IL6), IL6 (gene 3569)
Briefly: LTEA_HepaRG_IL6: Life Technologies and Expression Analysis (LTEA) Assay for Interleukin 6 (IL6) using HepaRG (AID 2283509). In outline:
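Differentiated human HepaRG cells, plated 48 h then switched to serum-free induction medium, were exposed in duplicate for 48 h to eight half-log concentrations up to 100 uM in 0.5% DMSO. IL6 mRNA measured by qRT-PCR, normalized to ACTB/GAPDH/POLR2A.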

Read-out in assay [5]: Interleukin 6 Receptor (IL6R), IL6R (gene 3570)
The assay is described as follows: LTEA_HepaRG_IL6R: Life Technologies and Expression Analysis (LTEA) Assay for Interleukin 6 Receptor (IL6R) using HepaRG (AID 2283510).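 For AC50: TaqMan qRT-PCR signal normalized to ACTB GAPDH and POLR2A housekeeping genes.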 The gist of the method: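 Differentiated human HepaRG cells, plated 48 h then switched to serum-free induction medium, were dosed in duplicate for 48 h at eight half-log concentrations up to 100 uM in 0.5% DMSO. IL6R mRNA quantified by qRT-PCR, normalized to ACTB/GAPDH/POLR2A; bidirectional fit versus DMSO.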

Read-out in assay [6]: Keratin 19 (KRT19), KRT19 (gene 3880)
The assay is described as follows: LTEA_HepaRG_KRT19: Life Technologies and Expression Analysis (LTEA) Assay for Keratin 19 (KRT19) using HepaRG (AID 2283512). In outline: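 Differentiated human HepaRG cells, plated 48 h, were exposed in duplicate for 48 h in serum-free induction medium to eight half-log concentrations up to 100 uM in 0.5% DMSO. KRT19 mRNA was quantified by qRT-PCR, normalized to ACTB, GAPDH and POLR2A, and fitted bidirectionally versus DMSO.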

Read-out in assay [7]: JUN Transcription Factor, JUN (gene 3725)
Briefly: LTEA_HepaRG_JUN: Life Technologies and Expression Analysis (LTEA) Assay for JUN Transcription Factor using HepaRG (AID 2283513). The gist of the method:
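Differentiated HepaRG cells were exposed to chemicals for 48 h in serum-free induction medium, 8 concentrations from 100 uM in half-log steps, 0.5% DMSO vehicle, in duplicate. JUN mRNA was quantified by TaqMan qRT-PCR, normalized to ACTB, GAPDH, POLR2A.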

Read-out in assay [8]: Lipase C (LIPC), LIPC (gene 3990)
Briefly: LTEA_HepaRG_LIPC: Life Technologies and Expression Analysis (LTEA) Assay for Lipase C (LIPC) using HepaRG (AID 2283514). In outline: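 Differentiated human HepaRG cells in serum-free induction medium were exposed in duplicate for 48 h to eight concentrations (top 100 uM, half-log steps, 0.5% DMSO). LIPC mRNA was quantified by TaqMan qRT-PCR, normalized to ACTB, GAPDH and POLR2A, with bidirectional fitting versus DMSO.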

Read-out in assay [9]: Lipoprotein lipase (LPL), LPL (gene 4023)
The assay is described as follows: LTEA_HepaRG_LPL: Life Technologies and Expression Analysis (LTEA) Assay for Lipoprotein lipase (LPL) using HepaRG (AID 2283515). In outline: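 Differentiated human HepaRG cells in serum-free induction medium were exposed in duplicate for 48 h to eight half-log concentrations (top 100 uM) in 0.5% DMSO. LPL mRNA was quantified by TaqMan qRT-PCR, normalized to ACTB, GAPDH and POLR2A.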

Read-out in assay [10]: MicroRNA 122 (MIR122), gene 406906
The assay is described as follows: LTEA_HepaRG_MIR122: Life Technologies and Expression Analysis (LTEA) Assay for MicroRNA 122 (MIR122) using HepaRG (AID 2283516). Note: the transcript read is the microRNA miR-122. The gist of the method:
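Differentiated human HepaRG cells were exposed 48 h in serum-free induction medium to eight half-log concentrations (top 100 uM, 0.5% DMSO). Transcript level was measured by TaqMan qRT-PCR, normalized to ACTB, GAPDH and POLR2A, and fitted bidirectionally versus DMSO.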

Read-out in assay [11]: matrix metalloproteinase-10 (MMP10), MMP10 (gene 4319)
Briefly: LTEA_HepaRG_MMP10: Life Technologies and Expression Analysis (LTEA) Assay for matrix metalloproteinase-10 (MMP10) using HepaRG (AID 2283517). In outline:
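HepaRG, collagen I, ~100,000 cells/well; serum-free induction medium; 48 h exposure, duplicate, 8-pt half-log to 100 uM, 0.5% DMSO. Readout: TaqMan qRT-PCR, normalized to ACTB/GAPDH/POLR2A; bidirectional fit vs DMSO.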

Read-out in another assay: MYC, MYC (gene 4609)
The assay is described as follows: LTEA_HepaRG_MYC: Life Technologies and Expression Analysis (LTEA) Assay for MYC using HepaRG (AID 2283518). In outline: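 Differentiated human HepaRG cells, plated 48 h then switched to serum-free induction medium, were exposed in duplicate for 48 h to 8-point half-log series up to 100 uM in 0.5% DMSO. MYC mRNA measured by qRT-PCR, normalized to ACTB/GAPDH/POLR2A.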

Read-out in assay [12]: Paternally Expressed 10 (PEG10), PEG10 (gene 23089)
The assay is described as follows: LTEA_HepaRG_PEG10: Life Technologies and Expression Analysis (LTEA) Assay for Paternally Expressed 10 (PEG10) using HepaRG (AID 2283520). In outline:
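Differentiated HepaRG cells, plated 48 h then switched to serum-free induction medium, were exposed in duplicate for 48 h to eight half-log concentrations topping at 100 uM in 0.5% DMSO. PEG10 mRNA was quantified by TaqMan qRT-PCR, normalised to ACTB, GAPDH and POLR2A.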

Read-out in assay [13]: Nuclear factor NF-kappa-B p105 subunit (Homo sapiens) (UniProt P19838)
The assay is described as follows: LTEA_HepaRG_NFKB1: Life Technologies and Expression Analysis (LTEA) Assay for Nuclear Factor Kappa B Subunit 1 (NFKB1) using HepaRG (AID 2283521).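 For outcome: TaqMan qRT-PCR transcript normalised to ACTB GAPDH and POLR2A housekeeping genes.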 The gist of the method:
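NFKB1 transcript was measured by TaqMan qRT-PCR on Fluidigm arrays, normalised to three housekeeping genes and fitted in both directions against 0.5% DMSO. HepaRG cells were dosed in duplicate for 48 h in serum-free induction medium, eight half-log steps from 100 uM.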

Read-out in assay [14]: Protein phosphatase 2A (PPP2R4), PTPA (gene 5524)
Briefly: LTEA_HepaRG_PPP2R4: Life Technologies and Expression Analysis (LTEA) Assay for Protein phosphatase 2A (PPP2R4) using HepaRG (AID 2283522). In outline: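 Differentiated HepaRG cells in serum-free induction medium were exposed in duplicate for 48 h to eight concentrations, top 100 uM with half-log dilutions, in 0.5% DMSO. PPP2R4 mRNA was quantified by TaqMan qRT-PCR, normalized to ACTB, GAPDH and POLR2A.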

Read-out in assay [15]: Phosphatase and tensin (PTEN), PTEN (gene 5728)
Briefly: LTEA_HepaRG_PTEN: Life Technologies and Expression Analysis (LTEA) Assay for Phosphatase and tensin (PTEN) using HepaRG (AID 2283523). In outline:
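Differentiated human HepaRG cells, plated 48 h then switched to serum-free induction medium, were exposed in duplicate for 48 h to eight half-log concentrations up to 100 uM in 0.5% DMSO. PTEN mRNA measured by TaqMan qRT-PCR, normalized to ACTB/GAPDH/POLR2A, bidirectional fit versus DMSO.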

Read-out in assay [16]: solute carrier (SLC22A1), SLC22A1 (gene 6580)
Briefly: LTEA_HepaRG_SLC22A1: Life Technologies and Expression Analysis (LTEA) Assay for solute carrier (SLC22A1) using HepaRG (AID 2283524). In outline:
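Human HepaRG cells were plated 48 h, switched to serum-free induction medium, then exposed in duplicate for 48 h to 8-point half-log series from 100 uM in 0.5% DMSO. SLC22A1 mRNA measured by qRT-PCR, normalized to ACTB/GAPDH/POLR2A, fitted bidirectionally versus DMSO.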

Read-out in assay [17]: Pyruvate Dehydrogenase Kinase 4 (PDK4), PDK4 (gene 5166)
Briefly: LTEA_HepaRG_PDK4: Life Technologies and Expression Analysis (LTEA) Assay for Pyruvate Dehydrogenase Kinase 4 (PDK4) using HepaRG (AID 2283525). In outline: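 Differentiated human HepaRG cells, pre-cultured 48 h, were exposed in duplicate for 48 h in serum-free induction medium to eight half-log concentrations up to 100 uM in 0.5% DMSO. PDK4 mRNA was quantified by qRT-PCR, normalized to ACTB, GAPDH and POLR2A, bidirectional fitting versus DMSO.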

Read-out in assay [18]: matrix metalloproteinase-3 (MMP3), MMP3 (gene 4314)
Briefly: LTEA_HepaRG_MMP3: Life Technologies and Expression Analysis (LTEA) Assay for matrix metalloproteinase-3 (MMP3) using HepaRG (AID 2283519). The gist of the method: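 Differentiated human HepaRG cells, plated 48 h on collagen I, were exposed in duplicate for 48 h in serum-free induction medium to eight half-log concentrations up to 100 uM in 0.5% DMSO. MMP3 mRNA was quantified by TaqMan qRT-PCR, normalised to ACTB, GAPDH and POLR2A.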

Molecules are shown by their SMILES. Calls of active or inactive are those of the source. Rule for the calls: active = hit-call score of the fitted dose curve at least 0.9, where 1 is the maximum; inactive = score below 0.9.

Nuclear factor NF-kappa-B p105 subunit (Homo sapiens), sequence (P19838 whole entry, looked up): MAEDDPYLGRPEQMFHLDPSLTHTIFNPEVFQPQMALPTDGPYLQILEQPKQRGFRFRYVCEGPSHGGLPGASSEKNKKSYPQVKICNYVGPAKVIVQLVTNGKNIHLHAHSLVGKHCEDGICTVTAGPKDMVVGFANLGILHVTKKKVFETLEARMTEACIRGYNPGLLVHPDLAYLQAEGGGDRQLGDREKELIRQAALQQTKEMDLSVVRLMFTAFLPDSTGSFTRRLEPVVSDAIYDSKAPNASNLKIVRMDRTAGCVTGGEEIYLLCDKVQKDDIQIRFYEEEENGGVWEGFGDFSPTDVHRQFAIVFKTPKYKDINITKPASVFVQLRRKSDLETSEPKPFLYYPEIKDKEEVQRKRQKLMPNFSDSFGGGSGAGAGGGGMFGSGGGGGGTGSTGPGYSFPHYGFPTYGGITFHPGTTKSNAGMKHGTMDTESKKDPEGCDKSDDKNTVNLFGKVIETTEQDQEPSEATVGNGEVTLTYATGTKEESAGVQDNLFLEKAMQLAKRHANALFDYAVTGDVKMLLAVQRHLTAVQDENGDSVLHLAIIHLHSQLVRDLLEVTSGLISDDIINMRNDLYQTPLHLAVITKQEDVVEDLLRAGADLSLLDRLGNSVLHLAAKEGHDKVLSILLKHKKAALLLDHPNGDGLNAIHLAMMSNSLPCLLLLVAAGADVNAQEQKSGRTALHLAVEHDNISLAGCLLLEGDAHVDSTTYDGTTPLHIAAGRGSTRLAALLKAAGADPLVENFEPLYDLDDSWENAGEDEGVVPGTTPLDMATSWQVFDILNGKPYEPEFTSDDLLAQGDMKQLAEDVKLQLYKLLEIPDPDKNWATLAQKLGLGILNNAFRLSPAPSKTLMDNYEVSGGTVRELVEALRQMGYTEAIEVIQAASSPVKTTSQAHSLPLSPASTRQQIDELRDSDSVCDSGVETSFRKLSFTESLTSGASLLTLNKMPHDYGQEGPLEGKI

As to `CC(CO)OC(C)CO` (stereo not given) (tested in a mixture with another compound), the result in [1], in assay [2], in assay [3], in [4], in [5] and in assay [6] was inactive. For the same compound, the outcome is “inactive” in assay [7]; “inactive” in assay [8]; “inactive” in assay [9]; “inactive” in assay [10]; “inactive” in assay [11]; “inactive” in the assay with MYC, MYC (gene 4609). In addition, the compound was called inactive in assay [12], in assay [13], in [14], in [15], in assay [16] and in [17].
What is called AC50 is the concentration giving half of the maximal activity seen. Turning to `CCc1c(C(=O)NN2CCCCC2)nn(-c2ccc(Cl)cc2Cl)c1-c1ccc(Br)cc1`, the half-maximal activity concentration (AC50) in assay [1] is 50 µM (active); in assay [2], 26.6 µM (active); in assay [3], 31.6 µM (active); in assay [4] it was 76.5 µM (active); in assay [5] it was 89.1 µM (active); in [6], 50 µM (active). For the same compound, the AC50 was 50 µM (active) in [7]; 34.2 µM (active) in [8]; 4.13 µM (active) in assay [9]; 29.8 µM (active) in [10]; 33.2 µM (active) in assay [11]; 50 µM (active) in the assay with MYC, MYC (gene 4609). Besides, the AC50 is 29.3 µM (active) in assay [12], 74.8 µM (active) in assay [13], 40.4 µM (active) in assay [16] and 22.1 µM (active) in assay [17]. Moreover, the call in assay [14] and in [15] was inactive.
Turning to `CC(=O)OCCOCCOCCOC(C)=O`, the compound was classed as inactive in assay [1], in assay [2], in assay [3], in assay [4], in assay [5] and in assay [6]. Besides, the outcome was “inactive” in assay [7]; “inactive” in [8]; “inactive” in [9]; “inactive” in assay [10]; “inactive” in assay [11]; “inactive” with MYC, MYC (gene 4609). Besides, the result in [12], in assay [14], in assay [15], in assay [16] and in [17] was inactive.
Turning to `C[C@]12C=CC(=O)C=C1CC[C@@H]1[C@@H]2C(=O)C[C@@]2(C)[C@H]1CC[C@]2(O)C(=O)CO`, the outcome in [1], in [2], in assay [3], in assay [4], in assay [5] and in [6] was inactive. The call in assay [8], in assay [9], in assay [10], in assay [11], in assay [18] and in [12] was inactive. Further, the outcome in assay [13], in assay [14], in assay [15], in assay [16] and in assay [17] was inactive.
